Screens: PubChem BioAssay, The Scripps Research Institute Molecular Screening Center
MITF inh: blocks human microphthalmia-associated transcription factor. AlphaScreen MITF homodimerization, bead proximity signal. inhibition, % at 2.6 µM. actives 0.91% (n = 650,000). AID 1259374. O75030; in the data active = inhibition above about 50%;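 note: 0% = vehicle wells with protein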
Target sequence (O75030 whole entry, looked up): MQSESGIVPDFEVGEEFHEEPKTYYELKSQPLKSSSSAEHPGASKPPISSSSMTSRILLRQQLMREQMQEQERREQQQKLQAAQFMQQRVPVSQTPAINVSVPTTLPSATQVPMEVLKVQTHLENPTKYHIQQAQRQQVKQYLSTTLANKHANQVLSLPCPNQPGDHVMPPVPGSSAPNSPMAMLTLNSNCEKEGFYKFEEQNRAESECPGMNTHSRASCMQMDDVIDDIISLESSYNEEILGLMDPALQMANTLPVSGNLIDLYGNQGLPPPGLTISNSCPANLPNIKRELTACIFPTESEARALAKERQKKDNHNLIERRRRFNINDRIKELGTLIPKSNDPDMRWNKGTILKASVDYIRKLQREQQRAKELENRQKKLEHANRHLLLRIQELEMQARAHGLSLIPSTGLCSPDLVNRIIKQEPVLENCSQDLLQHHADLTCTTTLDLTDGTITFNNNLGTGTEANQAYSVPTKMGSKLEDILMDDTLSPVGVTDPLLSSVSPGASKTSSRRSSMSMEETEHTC
TEAD-YAP block: TEAD-YAP interaction inhibition; HEK-TIYL cells, TEAD-Gal4/YAP UAS-luciferase luminescence; AID 1259422; actives 1.4% (n = 640,000); inhibition, % at 9.12 µM; in the data active = inhibition above about 32%;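 note: 0% = median of test compound wells and 100% = reference inhibitor wells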
GPR151 activ: activates the human receptor GPR151 | Q8TDV0 | PathHunter beta-arrestin GPR151 cells, luminescence | activation, % at 11.2 µM | actives 1% (n = 650,000); in the data active = activation above about 4.9%;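 note: 0% = median of compound wells and 100% = cells with positive control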
FBW7 act: human FBW7 E3 ligase activation, primary screen; Q969H0; normalized activity (activation), % at 26.1 µM; AID 1259310; actives 0.13% (n = 650,000); AlphaScreen FBW7–phospho-cyclin E peptide binding, activator screen; in the data active = normalized activity above about 1.9%;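 note: purified mutant Fbw7 with reduced substrate affinity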
GPR151 conf act: human GPR151 activation, confirmation screen. shares compounds with GPR151 activ. GPR151 PathHunter beta-arrestin cells, luminescence, 90 min; % of EA-reagent control over plate median. activation, % at 11.2 µM. 6,700 tested, under 10 active. AID 1508609;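 active = mean percent activation across replicates above the confirmation screen cutoff of 4.91%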
GPR119 counter: GPR119 activation, counter-screen for GPR151 activators. shares compounds with GPR151 activ. GPR119 PathHunter beta-arrestin cells, luminescence, 90 min; 0 = compound-well median, 100 = enzyme-acceptor control. activation, % at 11.2 µM. actives 0.3% (n = 6,700). AID 1508611;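 active = mean percent activation in the counterscreen above 29.09%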;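 note: counterscreen on off-target GPR119 to flag nonselective hits from the GPR151 activator screen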
An asterisk follows results filed as active; . = not tested or not shown. Rows were chosen to be rich in hits. Some 3.4% of all compounds tested hit in one or more screens of this group.

SMILES	MITF inh	TEAD-YAP block	GPR151 activ	FBW7 act	GPR151 conf act	GPR119 counter
COc1cc(Nc2nc(NCc3ccc4c(c3)OCO4)nc3c2ncn3Cc2ccc(C(F)(F)F)cc2)cc(OC)c1OC	-3	-4	-1	0	.	.
COc1cccc(N2C(=O)CC(N3CCN(c4ccccn4)CC3)C2=O)c1 (configuration not stated)	3	0	5.1*	0	0	-6
CCOc1ccc(C(=O)N2CCC(c3ncncc3-c3ccncc3)CC2)o1	-3	-9	18*	0	1	11
CCOc1cc(/C=C2/C(=N)N3N=C(C(C)C)SC3=NC2=O)cc(Cl)c1OCc1ccccc1F	14	-2	0	0	.	.
O=C(NN1C(=O)CCC1=O)c1cccc(O)c1	1	5	-1	0	.	.
CC(=O)N1CCC2(CC1)N=C(C)C(c1ccccc1)=N2	4	-3	7.1*	0	0	11
CCN1CCN(CCCNC(=O)C2=Cc3sc4c(c3CS2)CCCC4)CC1	-5	-1	2	0	.	.
CCn1c(N)c(C(=O)N2CCCCC2)sc1=S	10	0	5.4*	0	0	0
COc1cc(NC(=O)COc2ccccc2Cl)cc(OC)c1	-2	-7	0	1	.	.
O=S(=O)(c1cccs1)N(Cc1ccco1)C1CCN(CCc2cccs2)CC1	17	3	7.5*	0	-1	-13
CCCN(CC(=O)Nc1ccccc1C)C(=O)CCl	3	72*	8.4*	0	0	-1
COCCN1C(=O)C(O)=C(C(=O)c2cc3ccccc3o2)C1c1cccc([N+](=O)[O-])c1 (configuration not stated)	10	8	5.7*	0	-1	-11
O=[N+]([O-])c1ccc(CN2CCC(O)CC2)cc1	18	-6	-1	0	.	.
Cc1nnc(N/N=C/c2ccccc2)[nH]c1=O	-7	-4	0	0	.	.
CCOc1cc(/C=C2/C(=O)NN(c3cccc(C)c3)C2=O)cc([N+](=O)[O-])c1O	10	2	6.0*	0	1	1
O=C(c1ccccc1Cl)N1N=C(c2cccnc2)CC1c1ccccc1O (configuration not stated)	9	15	6.7*	0	-1	6
c1ccc(CCn2nnnc2CN2CCCCCC2)cc1	17	-41	-1	1	.	.
Cc1ccc(NC(=O)C(Sc2ccccc2)c2ccccc2)cc1[N+](=O)[O-] (configuration not stated)	14	-2	8.4*	0	0	-10
O=C(CN1C(=O)C2(SCC(=O)N2c2ccc(F)cc2)c2ccccc21)NCCc1ccccc1 (configuration not stated)	-1	12	1	0	.	.
O=C1/C(=C/c2cccs2)SC(=S)N1Cc1ccco1	2	5	1	0	.	.
COC(=O)NCC12CC3CC(CC(C3)C1)C2	10	6	8.9*	0	1	-5
COc1ccc(CCS(=O)(=O)Nc2ccc3c(c2)N(C(=O)C2CCCO2)CC3)cc1 (configuration not stated)	25	4	5.8*	0	-1	-16
CCCN(CCC)CCNS(=O)(=O)c1ccc2c(c1)oc(=O)n2C	6	-5	7.6*	0	0	8
CC(C)N(CCNC(=O)c1ccc2nc(Nc3ccnn3C)sc2c1)C(C)C	-1	-11	6.8*	0	-1	-16
O=C(CNC(=O)C1CCCCC1)NNC(=O)COc1ccccc1F	8	3	0	0	.	.
SMILES	MITF inh	TEAD-YAP block	GPR151 activ	FBW7 act	GPR151 conf act	GPR119 counter
O=C(c1cccc([N+](=O)[O-])c1)N1CCCc2ccccc21	-1	-4	5.0*	0	1	-1
COc1ccc2nc(Cl)c(C3CC(c4ccccc4)=NN3C(=O)CCCC(=O)O)cc2c1 (configuration not stated)	17	3	5.0*	0	0	2
CCc1nnc(-c2cc3ccccc3n2CC(=O)Nc2cccc(Cl)c2)o1	-9	9	5.3*	0	0	-9
CCOc1cc(C)c(C(C)C)cc1S(=O)(=O)NC1CC(C)(C)NC(C)(C)C1	-4	-4	7.9*	0	0	2
O=C(O)CN1C(=O)/C(=C/c2ccc(I)o2)SC1=S	55*	-2	6.7*	0	0	0
O=C1C(=O)N(c2nc3ccccc3s2)C(c2ccccc2)/C1=C(\O)c1ccccc1 (configuration not stated)	9	12	4.9*	0	1	15
CCCCc1ccc(-n2nnnc2SCC(C)=O)cc1	9	11	0	0	.	.
CC(=O)c1ccc(OCCCC(=O)NNC(=O)c2ccccc2)cc1	-8	-36	-1	0	.	.
COC(=O)Cn1nnc2c(cnn2-c2ccc(F)cc2)c1=O	-4	-20	5	0	.	.
Fc1ccccc1-c1nn2c(Cc3ccccc3)nnc2s1	-3	4	8.2*	0	0	-2
NC(=O)N/N=C\c1cccc([N+](=O)[O-])c1	10	0	7.6*	0	-1	-4
Cc1n[nH]c(C)c1CCC(=O)N/N=C/c1ccc(Cl)cc1	13	0	6.0*	0	0	4
CN(C)c1c2c(c(C#N)c3nc4ccccc4n13)CCC2	-18	3	-1	0	.	.
CCOc1ccccc1OCCN[C@H](C)Cc1ccc(OC)c(S(N)(=O)=O)c1	-16	-2	6.8*	0	0	0
CC(=O)C1=C(O)C(=O)N(Cc2cccnc2)C1c1ccc(O)cc1 (configuration not stated)	-13	10	5.4*	0	1	17
CC1(C)CC(=O)C2=C(C1)N(c1cccc([N+](=O)[O-])c1)C(N)=C(C#N)C2c1ccccc1 (configuration not stated)	5	-6	-1	0	.	.
COc1ccc2c(c1OC)C(=O)OC2Nc1cccc(NC(C)=O)c1 (configuration not stated)	9	-2	0	1	.	.
COc1ccc(CN2CCN(C(=O)CC(C)C)CC2)c(OC)c1OC	40	7	0	0	.	.
CSc1cccc(CN[C@H]2C[C@H]3C(=O)N[C@H]([C@H](C)O)C(=O)N3C2)c1	17	7	1	0	.	.
COC(=O)COc1cc(C)cc2oc(=O)c(CC(=O)OC)c(C)c12	10	1	6.1*	0	0	11
CNc1cc([N+](=O)[O-])ccc1N/C=C\C(=O)c1ccc(OC)cc1OC	16	-20	5.8*	0	0	-1
